Our source for the max response values is PubChem BioAssay AID2314 (National Center for Advancing Translational Sciences (NCATS), 2010).

Screen size: about 300,000 compounds; about 37,000 (12%) were called active. Shown is part of a subset that was picked to be rich in actives. Unmarked numbers belong to inactive results. Rule as the data show it: active = max response mostly above about 13% (no sharp cut-off); inactive = mostly below about 14%.

This test in a line: Cycloheximide Counterscreen for Small Molecule Inhibitors of Shiga Toxin. Also: read at 38.3 µM for the half of the compounds with a filed dose; 0% is about no effect. The conditions noted are these: cell reporter, cycloheximide protein synthesis inhibition counterscreen; active compounds read high. In general terms: Counterscreens check selectivity or assay interference.
For `C[C@@H]1CC[C@@]2(OC1)O[C@H]1C[C@H]3[C@@H]4CC=C5C[C@@H](O)[C@H](O)C[C@]5(C)C4CC[C@]3(C)[C@H]1[C@@H]2C` (stereo partly drawn), the max response was -6.07%.

With `CC1CCN(S(=O)(=O)c2ccc(NC(=O)C3CC(=O)N(c4ccccc4)C3)cc2)CC1` (stereo not drawn), the max response was -2.49%. Regarding `O=C(NCCc1ccccn1)c1cccnc1Oc1ccc(Cl)cc1`, the max response was 0.291%. Under `CCc1ccc(OCC(=O)OC(C)C(=O)NC2CC2)cc1` (stereo not drawn) stands -3.17%. With `CCOc1ccc(NC(=O)c2nc(SCC)ncc2Cl)cc1`, the max response was -5.84%. Under `O=C(c1ccc(CS(=O)(=O)c2ccccc2)o1)N1CCN(c2ccccc2)CC1` stands -5.15%; under `CC(=O)c1sc(NC(=O)CCCOc2ccccc2C)nc1C`, 1.03%; under `CN(C)c1nc(N)nc(CSc2ccccn2)n1`, 21.5% (active). Under `Cc1sc(NC(=O)C2C3CCC(O3)C2C(=O)O)c(C(=O)OC(C)C)c1-c1ccc(Cl)cc1` (stereo not drawn) stands -2.64%.

Take `O=C(Nc1ccccc1F)C1C2C=CC3(O2)C1C(=O)N(c1cccnc1)C3C(=O)NC1CCCCC1` (stereo not drawn): the max response is 41.8% (active). Regarding `CS(=O)(=O)Nc1ccc(C2=NN(S(C)(=O)=O)C(c3cccs3)C2)cc1` (stereo not drawn), the max response is 33.7% (active).

As for `COc1ccc(C2NC(=O)c3ccccc3N2)cc1` (stereo not drawn), the max response was 19.8% (active). Under `CCOC(=O)C(=CNNc1ccsc1C(=O)OC)C(=O)OCC` stands 12.1%; under `Cc1cccc(C(=O)N2CCN(S(=O)(=O)N3CCCCC3)CC2)c1`, -2.15%.

As to `O=C(N/N=C/c1ccc(OCC2COCCO2)cc1)c1ccc(Br)cc1` (stereo not drawn), the max response is 3.9%.

As to `Cc1c(C(=O)N(C)CCc2cnn(C)c2)oc2c(F)cccc12`, the max response is -2.99%. On to `COc1ccc(OC)c(NC(=O)c2cccc(S(=O)(=O)N3CCN(C(C)=O)CC3)c2)c1`, for which the max response is -2.4%. In the case of `O=[N+]([O-])c1ccccc1NCc1ccc(Cl)cc1`, the max response is 19.5% (active). Under `Cc1ccc(S(=O)(=O)N2CCC(C(=O)NCC3CCCO3)CC2)cc1` (stereo not drawn) stands -2.91%; under `NC(=O)c1cc(S(=O)(=O)NCCCc2ccco2)cs1`, -2.26%; under `CCOc1ccc(CC(=O)Nc2ccc(S(=O)(=O)Nc3cc(C)on3)cc2)cc1OCC`, -4.07%. Under `C=CCn1c(=O)c(C(=O)Nc2ncccc2O)c(O)c2ccccc21` stands 0.679%; under `CC(=O)Cn1cnc2c(cnn2-c2ccccc2)c1=O`, 20.7% (active).

`COc1ccc2c3c(c(=O)oc2c1)C1O[C@](CCCCN2C(=O)c4ccccc4C2=O)(Cc2c1ccc1ccccc21)O3`: the max response is -1.56%. The same measure for `COc1ccccc1NC(=O)N1CCCC1C(=O)NCc1cccs1` (stereo not drawn): 4.62%; for `CCn1c(SCC(=O)NC2CC2)nnc1-c1ccccn1`: 7.07%; for `COc1ccc2cc(-c3[nH]ncc3CNCCn3nc(C)cc3C)ccc2c1`: 38.8% (active). Regarding `COC(=O)c1nc(NC(=O)c2ccc(C(C)(C)C)cc2)n[nH]1`, the max response is 4.76%.

As for `COc1cccc(C2SCC(=O)N2c2cccc(C)c2)c1OC` (stereo not drawn), the max response is -0.463%. The same measure for `COc1cc(OC)c(C(=O)NCc2ccc3c(c2)OCO3)cc1OC`: -1.06%; for `C=CCNC(=S)N/N=C/c1ccc(C)s1`: 31.5% (active); for `Cc1cccc(-n2c(O)c(C=NC34CN5CN(CN(C5)C3)C4)c(=O)[nH]c2=O)c1`: 8.1%. Under `COc1ccc2c(C(=O)c3ccc(C)cc3)n(CCC(N)=O)[n+]([O-])c2c1` stands 7.82%; under `O=C(Nc1ccc(OCC(=O)N2CCOCC2)cc1)c1cc(F)c(F)cc1Cl`, 2.51%; under `O=[N+]([O-])c1ccc2oc(-c3cccc(O)c3)nc2c1`, 46.9% (active). Under `COc1ccc(NC(=O)c2cccc(NC(=O)c3ccco3)c2)c(OC)c1` stands -3.4%; under `CN(Cc1ccccc1)C(=O)CSc1nc2ccccc2[nH]1`, 39.7% (active).

Turning to `CCNC(=O)c1sccc1-n1cccc1`, the max response was 2.68%. The same measure for `CC(=O)Nc1ccc(/C(C)=N/NC(=O)CN(c2ccccc2Br)S(C)(=O)=O)cc1`: 8.32%.

For the compound `O=C1N/C(=C/c2cccs2)C(=O)N1Cc1ccc(F)cc1`, the max response was -5.73%.

Turning to `CC/C(=N\NC(=O)c1ccccc1Cl)c1ccc(Br)s1`, the max response is -0.594%. The same measure for `Brc1ccc(-c2csc(N/N=C/c3ccc4c(c3)OCO4)n2)cc1`: 17.6%; for `Nc1nc(SCC(=O)Nc2ccc(Cl)cc2C(F)(F)F)n[nH]1`: -3.77%. Under `Cc1ccc(S(=O)(=O)N(NC2=NS(=O)(=O)c3ccccc32)C(=O)c2ccccc2)cc1` stands -4.47%. Under `Clc1ccc(C2[C@H]3CN(CC4CCCCC4)[C@H](c4ccccc4)C34CC2(c2cccnc2)C4)cn1` (stereo partly drawn) stands -6.35%; under `COc1ccc(-c2nn(-c3ccccc3)cc2C(=O)Nc2nc(CC(C)=O)ns2)cc1`, 9.17%; under `COc1ccc(/C=C2\CCc3ccccc3C2=O)c(OC)c1OC`, 35.6% (active).

Regarding `O=C(Cn1ncc2c3ccccc3n(Cc3ccccc3)c2c1=O)NCCCN1CCOCC1`, the max response was 6.16%. The same measure for `Cc1ccc(C(=O)NCCc2nnc(SCC(=O)Nc3cccc(C(=O)O)c3)n2C)cc1`: -0.755%; for `CC(Oc1cccc(Cl)c1)C(=O)NC1CC(C)(C)NC(C)(C)C1` (stereo not drawn): -2.91%; for `COC(=O)c1c(C)oc2ccc(N(C(=O)Oc3ccccc3)S(=O)(=O)c3ccccc3)cc12`: -13.2%. The same measure for `Cc1ccc(F)cc1NC(=O)N1CCCN(c2ccc(C(F)(F)F)cn2)CC1`: -0.488%. For `O=C(COc1cccc(Cl)c1)NCc1ccccc1`, the max response was 7.99%. Under `COc1ccccc1-n1ccnc1SCC(=O)NC(C)(C)C` stands -1.32%. The same measure for `CC(=O)Nc1ccc(SCC(=O)Nc2ccccc2Oc2ccccc2)cc1`: 0.468%.

For the compound `O=S(=O)(/C=C/c1ccccc1)NCCc1ccccn1`, the max response was 10.5%.

For the compound `C=CCn1c(-c2sc(-c3ccccc3)nc2C)n[nH]c1=S`, the max response is 1.59%. Under `CC1(C)Cc2c(sc(NC(=O)C(=O)NCC3CCCO3)c2C(=O)O)CO1` (stereo not drawn) stands 0.548%; under `CCN(CC)Cc1c(C(=O)N/N=C/c2cccc(OCc3ccc(F)cc3)c2)nnn1-c1nonc1N`, 8.82%.

Turning to `C=CCc1cc(C)ccc1OCCCn1ccnc1`, the max response is -0.408%. The same measure for `CCn1nc(C(=O)OCC(=O)N2c3ccccc3CC2C)c2ccccc2c1=O` (stereo not drawn): -2.9%. The same measure for `O=C(CSc1ccccc1)Nc1nnc(/C=C/c2ccccc2)s1`: 0.905%; for `Cc1ccnc2nc(C(=O)Nc3nnc(-c4ccccc4)o3)nn12`: 23.5% (active); for `CCCc1ccc(OCC(O)CN2CCN(C(=O)OCC)CC2)cc1` (stereo not drawn): -3.42%.

With `COc1ccc(C(=O)/C=C/c2ccc(OC3CSC3)cc2)cc1`, the max response is -1.52%. Under `COC(=O)C1C(=O)c2c([nH]c(C(=O)OCCSC)c2C)CC1C` (stereo not drawn) stands 51.7% (active).

Regarding `O=C(NCCCN1CCCC1=O)C(=O)NCC1OCCN1S(=O)(=O)c1ccc(Br)cc1` (stereo not drawn), the max response was 0.895%.

In the case of `CC1=C(C(=O)NC2CC(C)(C)Cc3c2cnn3-c2ccc(C)cc2)OCCO1` (stereo not drawn), the max response was 10.7%.

With `COCCNc1cc(-c2ccccc2)nc2cc(-c3cccc(F)c3)nn12`, the max response is -0.87%. Under `C=CCCC(=O)Nc1nc(C)c(-c2csc(Nc3ccc(Cl)cc3)n2)s1` stands -1.48%; under `CC(=O)N1CCN(CC(=O)Nc2ccc(SC(F)F)cc2)CC1`, -7.31%; under `Cc1cccc(C(=O)NC(=S)N(C)C2CCCCC2)c1`, 61% (active).

As to `CCNC(=O)Nc1ccc(S(=O)(=O)Nc2cnc(C)nc2C)cc1`, the max response was -7.45%.

`Cc1ccc(NC(=O)CC2S/C(=N/N=C3\CCCc4ccccc43)NC2=O)cc1` (stereo not drawn): the max response was -4.9%. The same measure for `O=C(C1CCC1)N1CCN(c2ccccc2)CC1`: -0.903%. Consider `CC(C)N1CCc2c(sc(NC(=O)Cc3ccccc3)c2C#N)C1`, for which the max response was 1.8%. Under `Fc1ccc2nc(Nc3nc4c(s3)CCCC4)sc2c1` stands 40.4% (active).

As to `Cc1cccc(C(=O)NC(=S)N2CCN(c3ccc([N+](=O)[O-])cc3)CC2)c1`, the max response is -1.96%. As for `Cc1[nH]c2c(C(=O)N3CCCC(CCC(=O)NCc4ccccc4F)C3)cccc2c1C` (stereo not drawn), the max response was 18.9% (active). The same measure for `COc1ccc(NC(=O)C(CC(C)C)NC(=O)C2CCC(C)CC2)cc1` (stereo not drawn): 6.1%; for `COc1ccc(NS(=O)(=O)c2ccc(Oc3c(C#N)cccc3C#N)cc2)cc1`: 5.34%. Under `O=C(O)C(c1ccccc1)N1C(=O)/C(=C\c2ccc(-c3cccc(Cl)c3)o2)SC1=S` (stereo not drawn) stands 0.131%; under `COc1ccc(C(=O)NCCNc2ccc([N+](=O)[O-])cn2)cc1`, 4.73%; under `Nc1nnnn1/N=C/c1cc([N+](=O)[O-])ccc1O`, 1.42%. The same measure for `O=C(Cc1ccccc1F)NC1CCSc2ccccc21` (stereo not drawn): -2.13%; for `CCOC(=O)CSc1nnc(-c2cccc(Br)c2)o1`: -2.27%; for `CCCc1cc(C(=O)Nc2ccc(Cl)cn2)cs1`: 30.5% (active).

As to `Cc1ccc(C)c(N2CCN(S(=O)(=O)c3c(C)[nH]c(C)c3C(=O)N3CCCC3)CC2)c1`, the max response is -1.94%. The same measure for `Cc1ccc(N=Nc2c(C)[nH]n(-c3ccccc3)c2=O)cc1`: 7.15%; for `Cc1cccc(C(=O)Nc2nnc(Cc3c[nH]c4ccccc34)s2)c1`: 3.09%. The same measure for `O=C(O)c1cccc2c1C(=O)N(C1CCCC1)C2`: -2.23%; for `CCOC(=O)C1=C(C(=O)OCC)C(C(=O)OCC)N(S(=O)(=O)C(F)(F)F)c2ccccc21` (stereo not drawn): 2.14%. Under `CC(=O)NC1CCN(CC(=O)Nc2nccs2)CC1` stands 4.21%.
